# PubChem BioAssay (NCI)
# Where “and” joins values, the source holds several entries; their conditions need not be identical. Identical values can stand only once. Compounds without any hit were thinned out: in the full panel of roughly 79,000, 15% have a hit. A number with no mark means an inactive call. Calls of active or inactive are those of the source. Cut-off read from the data, not from the text of the source: active = growth inhibition above about 70%; inactive = the rest.
# Tests used:
# [1] = NCI Yeast Anticancer Drug Screen. Data for the rad50 strain (AID 155);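 note: 0% = growth of vehicle-only cultures of the same strain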; conditions: S. cerevisiae rad50 strain growth inhibition, stronger effect = higher value
# How it was run: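 DNA repair mutant yeast, compound exposure, growth read-out; inhibition is taken relative to vehicle.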
# [2] = NCI Yeast Anticancer Drug Screen. Data for the mec2-1 strain (AID 157); conditions: S. cerevisiae mec2-1 strain, stronger effect = higher value
# How it was run: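 Each compound was tested on mec2-1 yeast, a strain altered in DNA damage repair or cell cycle control. Growth inhibition is reported relative to vehicle.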
# [3] = NCI Yeast Anticancer Drug Screen. Data for the sgs1 mgt1 strain (AID 161);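 note: 0% = growth of cultures given vehicle only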; conditions: S. cerevisiae sgs1 mgt1 strain, stronger effect = higher value
# How it was run: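 Genetically altered yeast, compound exposure, growth inhibition relative to vehicle.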
# [4] = NCI Yeast Anticancer Drug Screen. Data for the cln2 rad14 strain (AID 165);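 note: 0% = growth equal to vehicle treated cultures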; conditions: S. cerevisiae cln2 rad14 strain, stronger effect = higher value
# How it was run: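 Test compounds were added to cln2 rad14 yeast cultures; inhibition of growth was then determined by comparison with vehicle treatment.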
# [5] = NCI Yeast Anticancer Drug Screen. Data for the bub3 strain (AID 167); conditions: S. cerevisiae bub3 mutant strain, stronger effect = higher value
# How it was run: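 In this screen, a yeast mutant lacking normal mitotic checkpoint function is challenged with compound. Relative growth versus vehicle gives the inhibition value.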
# [6] = NCI Yeast Anticancer Drug Screen. Data for the mlh1 rad18 strain (AID 175); conditions: S. cerevisiae mlh1 rad18 strain growth inhibition, stronger effect = higher value
# How it was run: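 Inhibition values reflect reduced growth of mutant yeast versus vehicle-treated controls following compound exposure; the mutations affect DNA damage repair.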
# [7] = NCI Yeast Anticancer Drug Screen. Data for the mgt1 strain (AID 153); conditions: S. cerevisiae mgt1 mutant growth inhibition, stronger effect = higher value
# How it was run: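 In the mgt1 strain, test compounds were added and growth inhibition was determined relative to vehicle-treated controls.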
# [8] = NCI Yeast Anticancer Drug Screen. Data for the rad14 strain (AID 159);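 note: 0% = growth of vehicle-treated control cultures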; conditions: S. cerevisiae rad14 strain growth inhibition, stronger effect = higher value
# How it was run: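 DNA repair-defective yeast, compound-exposed; % growth inhibition derived by comparison with vehicle-treated controls.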
# [9] = NCI Yeast Anticancer Drug Screen. Data for the CLN2oe strain (AID 163);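 note: 0% = growth of vehicle-only control cultures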; conditions: S. cerevisiae CLN2oe strain, stronger effect = higher value
# How it was run: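 First, the altered yeast strain was treated with each compound; second, its growth was measured; finally, inhibition was derived by comparison with vehicle controls.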
# [10] = NCI Yeast Anticancer Drug Screen. Data for the wt2 strain (AID 169);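 note: 0% = growth of vehicle-treated yeast cultures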; conditions: S. cerevisiae wt2 strain growth inhibition, stronger effect = higher value
# How it was run: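 The panel's yeast strains carry defined changes in DNA repair or cell cycle genes. Each strain is grown with compound, and growth loss is scored relative to vehicle.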
# [11] = NCI Yeast Anticancer Drug Screen. Data for the mlh1 strain (AID 171);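 note: 0% = growth of vehicle-treated control cultures of the same strain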; conditions: S. cerevisiae mlh1 strain growth inhibition, stronger effect = higher value
# How it was run: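 Inhibition values reflect reduced yeast growth in the presence of compound, referenced to vehicle controls, using a strain chosen for its alteration in DNA repair or cell cycle control.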
# [12] = NCI Yeast Anticancer Drug Screen. Data for the sgs1 strain (AID 173);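 note: 0% = growth of vehicle-only control cultures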; conditions: S. cerevisiae sgs1 mutant, stronger effect = higher value
# How it was run: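 Vehicle-treated cultures served as reference for growth inhibition of a yeast strain altered in DNA damage repair or cell cycle control after compound exposure.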
# [13] = NCI Yeast Anticancer Drug Screen. Data for the rad18 strain (AID 177); conditions: S. cerevisiae rad18 mutant growth inhibition, stronger effect = higher value
# How it was run: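 Steps: expose repair-mutant yeast to compound; measure growth; express as inhibition relative to vehicle control.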
# [14] = at 5.0 µM (retest, dose inferred, filed as 0.5)
# [15] = at 50.0 µM (retest, dose inferred, filed as 5.0)
structure (smiles),measurement,setting,value
O=[N+]([O-])c1ccccc1,growth inhibition,[1]; [14],11%
same,growth inhibition,[1]; [15],75% (active)
same,growth inhibition,[1]; at 50.0 µM,79.2% (active)
same,growth inhibition,[2]; [14],3%
same,growth inhibition,[2]; [15],10%
same,growth inhibition,[2]; at 50.0 µM,-0.5%
same,growth inhibition,[3]; [14],3%
same,growth inhibition,[3]; [15],17%
same,growth inhibition,[3]; at 50.0 µM,27.1%
same,growth inhibition,[4]; [14],4%
same,growth inhibition,[4]; [15],4%
same,growth inhibition,[4]; at 50.0 µM,35.5%
same,growth inhibition,[5]; [14],2%
same,growth inhibition,[5]; [15],12%
same,growth inhibition,[5]; at 50.0 µM,13.3%
Cc1nc(Cl)c(CBr)c(Cl)n1,growth inhibition,[1]; [14],38%
same,growth inhibition,[1]; [15],99% (active)
same,growth inhibition,[1]; at 50.0 µM,67.8%
same,growth inhibition,[2]; [14],44%
same,growth inhibition,[2]; [15],100% (active)
same,growth inhibition,[2]; at 50.0 µM,70.2% (active)
same,growth inhibition,[3]; [14],43%
same,growth inhibition,[3]; [15],100% (active)
same,growth inhibition,[3]; at 50.0 µM,32.6%
same,growth inhibition,[4]; [14],40%
same,growth inhibition,[4]; [15],100% (active)
same,growth inhibition,[4]; at 50.0 µM,33.8%
same,growth inhibition,[5]; [14],54%
same,growth inhibition,[5]; [15],100% (active)
same,growth inhibition,[5]; at 50.0 µM,52.5%
same,growth inhibition,[6]; [14],50%
same,growth inhibition,[6]; [15],99% (active)
CSC(=Nc1ccccc1)N(c1ccccc1)c1nc(=[N+](C)C)ss1,growth inhibition,[7]; at 1.2 µM,2%
same,growth inhibition,[7]; at 3.7 µM,7%
same,growth inhibition,[7]; at 11.0 µM,84% (active)
same,growth inhibition,[7]; at 33.0 µM,98% (active)
same,growth inhibition,[7]; at 100.0 µM,99% (active)
same,growth inhibition,[1]; at 1.2 µM,3%
same,growth inhibition,[1]; at 3.7 µM,13%
same,growth inhibition,[1]; [14],56%
same,growth inhibition,[1]; at 11.0 µM,93% (active)
same,growth inhibition,[1]; at 33.0 µM,98% (active)
same,growth inhibition,[1]; [15],99% (active)
same,growth inhibition,[1]; at 50.0 µM,98.4% (active)
same,growth inhibition,[1]; at 100.0 µM,99% (active)
same,growth inhibition,[2]; at 1.2 µM,2%
same,growth inhibition,[2]; at 3.7 µM,9%
same,growth inhibition,[2]; [14],26%
same,growth inhibition,[2]; at 11.0 µM,80% (active)
same,growth inhibition,[2]; at 33.0 µM,97% (active)
same,growth inhibition,[2]; [15],99% (active)
same,growth inhibition,[2]; at 50.0 µM,99.3% (active)
same,growth inhibition,[2]; at 100.0 µM,99% (active)
same,growth inhibition,[8]; at 1.2 µM,-5%
same,growth inhibition,[8]; at 3.7 µM,7%
same,growth inhibition,[8]; at 11.0 µM,92% (active)
same,growth inhibition,[8]; at 33.0 µM,99% (active)
same,growth inhibition,[8]; at 100.0 µM,99% (active)
same,growth inhibition,[3]; [14],58%
same,growth inhibition,[3]; [15],99% (active)
same,growth inhibition,[3]; at 50.0 µM,98.6% (active)
same,growth inhibition,[9]; at 1.2 µM,-12%
same,growth inhibition,[9]; at 3.7 µM,-11%
same,growth inhibition,[9]; at 11.0 µM,14%
same,growth inhibition,[9]; at 33.0 µM,80% (active)
same,growth inhibition,[9]; at 100.0 µM,98% (active)
same,growth inhibition,[4]; [14],-1%
same,growth inhibition,[4]; [15],98% (active)
same,growth inhibition,[4]; at 50.0 µM,93.4% (active)
same,growth inhibition,[5]; at 1.2 µM,1%
same,growth inhibition,[5]; at 3.7 µM,22%
same,growth inhibition,[5]; [14],37%
same,growth inhibition,[5]; at 11.0 µM,85% (active)
same,growth inhibition,[5]; at 33.0 µM,93% (active)
same,growth inhibition,[5]; [15],98% (active)
same,growth inhibition,[5]; at 50.0 µM,98.5% (active)
same,growth inhibition,[5]; at 100.0 µM,99% (active)
same,growth inhibition,[10]; at 1.2 µM,0%
same,growth inhibition,[10]; at 3.7 µM,17%
same,growth inhibition,[10]; at 11.0 µM,87% (active)
same,growth inhibition,[10]; at 33.0 µM,97% (active)
same,growth inhibition,[10]; at 100.0 µM,99% (active)
same,growth inhibition,[11]; at 1.2 µM,-1%
same,growth inhibition,[11]; at 3.7 µM,10%
same,growth inhibition,[11]; at 11.0 µM,88% (active)
same,growth inhibition,[11]; at 33.0 µM,99% (active)
same,growth inhibition,[11]; at 100.0 µM,99% (active)
same,growth inhibition,[12]; at 1.2 µM,3%
same,growth inhibition,[12]; at 3.7 µM,24%
same,growth inhibition,[12]; at 11.0 µM,91% (active)
same,growth inhibition,[12]; at 33.0 µM,98% (active)
same,growth inhibition,[12]; at 100.0 µM,99% (active)
same,growth inhibition,[6]; [14],44%
same,growth inhibition,[6]; [15],98% (active)
same,growth inhibition,[6]; at 50.0 µM,98.6% (active)
same,growth inhibition,[13]; at 1.2 µM,4%
same,growth inhibition,[13]; at 3.7 µM,34%
same,growth inhibition,[13]; at 11.0 µM,93% (active)
same,growth inhibition,[13]; at 33.0 µM,98% (active)
same,growth inhibition,[13]; at 100.0 µM,98% (active)
CC1=C[n+]2cc(C)ccc2Sc2c1ccc1ccccc21,growth inhibition,[1]; [14],-2%
same,growth inhibition,[1]; [15],24%
same,growth inhibition,[1]; at 50.0 µM,64.3%
same,growth inhibition,[2]; [14],11%
same,growth inhibition,[2]; [15],50%
same,growth inhibition,[2]; at 50.0 µM,74.7% (active)
same,growth inhibition,[3]; [14],-20%
same,growth inhibition,[3]; [15],10%
same,growth inhibition,[3]; at 50.0 µM,80.5% (active)
same,growth inhibition,[4]; [14],-2%
same,growth inhibition,[4]; [15],4%
same,growth inhibition,[4]; at 50.0 µM,28.8%
same,growth inhibition,[5]; [14],0%
same,growth inhibition,[5]; [15],29%
same,growth inhibition,[5]; at 50.0 µM,66.9%
CCN(CC)CC.CCOc1ccc(NC(=O)N=C=[N-])cc1.[CH-]1CCCCC1.[CH-]1CCCCC1.[CH-]1CCCCC1.[Cl-].[Sn+4],growth inhibition,[1]; [14],99% (active)
same,growth inhibition,[1]; [15],99% (active)
same,growth inhibition,[1]; at 50.0 µM,87.2% (active)
same,growth inhibition,[2]; [14],100% (active)
same,growth inhibition,[2]; [15],99% (active)
same,growth inhibition,[2]; at 50.0 µM,88.4% (active)
same,growth inhibition,[3]; [14],99% (active)
same,growth inhibition,[3]; [15],99% (active)
same,growth inhibition,[3]; at 50.0 µM,90.2% (active)
same,growth inhibition,[4]; [14],99% (active)
same,growth inhibition,[4]; [15],99% (active)
same,growth inhibition,[4]; at 50.0 µM,89.5% (active)
same,growth inhibition,[5]; [14],99% (active)
same,growth inhibition,[5]; [15],99% (active)
same,growth inhibition,[5]; at 50.0 µM,89.2% (active)
same,growth inhibition,[6]; [14],99% (active)
same,growth inhibition,[6]; [15],99% (active)
Sc1ccc(Cl)cc1,growth inhibition,[1]; [14],3%
same,growth inhibition,[1]; [15],51%
same,growth inhibition,[1]; at 50.0 µM,9.5% and 52.4%
same,growth inhibition,[2]; [14],2%
same,growth inhibition,[2]; [15],37%
same,growth inhibition,[2]; at 50.0 µM,10.7% and 32.1%
same,growth inhibition,[3]; [14],5%
same,growth inhibition,[3]; [15],34%
same,growth inhibition,[3]; at 50.0 µM,13.4% and 26.1%
same,growth inhibition,[4]; [14],-1%
same,growth inhibition,[4]; [15],38%
same,growth inhibition,[4]; at 50.0 µM,-45% and 14.8%
same,growth inhibition,[5]; [14],0%
same,growth inhibition,[5]; [15],59%
same,growth inhibition,[5]; at 50.0 µM,-33% and 62.4%
CCC[CH2][Pb]([Cl])([CH2]CCC)[CH2]CCC,growth inhibition,[1]; [14],99% (active)
same,growth inhibition,[1]; [15],98% (active)
same,growth inhibition,[1]; at 50.0 µM,88% (active)
same,growth inhibition,[2]; [14],100% (active)
same,growth inhibition,[2]; [15],99% (active)
same,growth inhibition,[2]; at 50.0 µM,92% (active)
same,growth inhibition,[3]; [14],100% (active)
same,growth inhibition,[3]; [15],99% (active)
same,growth inhibition,[3]; at 50.0 µM,92.2% (active)
same,growth inhibition,[4]; [14],98% (active)
same,growth inhibition,[4]; [15],98% (active)
same,growth inhibition,[4]; at 50.0 µM,91.2% (active)
same,growth inhibition,[5]; [14],100% (active)
same,growth inhibition,[5]; [15],98% (active)
same,growth inhibition,[5]; at 50.0 µM,89.9% (active)
same,growth inhibition,[6]; [14],99% (active)
same,growth inhibition,[6]; [15],98% (active)
